Screens deposited in PubChem by National Center for Advancing Translational Sciences (NCATS).
AmpC detergent: inhibitors of E. coli AmpC beta-lactamase with detergent | 370,000 compounds, 0.041% hits | Potency, µM (series often up to 114 µM), for the others: top-dose activity change, negative = inhibition, actives largely listed as inhibitors | P00811 | AmpC hydrolysis of nitrocefin, absorbance 480 nm, 0.01% Triton;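 note: potency is the fitted concentration of half-maximal effect; 0% = no-compound wells and -100% = no-enzyme wells; nearly all actives have a fitted effect of over 25% in size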
Target sequence (P00811 whole entry, looked up): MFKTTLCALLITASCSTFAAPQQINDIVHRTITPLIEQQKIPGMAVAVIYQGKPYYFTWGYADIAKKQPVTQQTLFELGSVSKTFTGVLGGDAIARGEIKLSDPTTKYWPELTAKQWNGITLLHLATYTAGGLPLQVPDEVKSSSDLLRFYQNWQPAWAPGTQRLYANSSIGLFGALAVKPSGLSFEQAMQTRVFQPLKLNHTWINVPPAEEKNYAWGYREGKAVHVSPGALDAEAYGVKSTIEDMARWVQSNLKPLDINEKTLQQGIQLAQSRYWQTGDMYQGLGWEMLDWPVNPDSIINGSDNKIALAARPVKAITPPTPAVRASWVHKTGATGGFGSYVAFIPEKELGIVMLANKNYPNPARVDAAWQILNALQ
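AmpC (5.3 nM in the dispensed reagent) in 20 mM phosphate pH 7.0 with 0.01% (detergent screen) or 0.0001% Triton X-100 was preincubated with compounds for 15 min at room temperature. Nitrocefin was then added from an 800 uM solution, and hydrolysis was followed at 480 nm.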
HCMV inh: blocks human cytomegalovirus replication. HFF cells, HCMV-luciferase reporter, 72 h; stronger effect = lower value. activity change, negative = inhibition, % at 57.5 µM. 410,000 compounds, 4.5% hits. AID 1259415; in the data active = activity change below about -60%; inconclusive = no clear call, values can overlap the other calls; inactive = above about -39%
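Human foreskin fibroblasts infected with luciferase-reporter HCMV at MOI 1 PFU/cell, compounds at two doses. Luciferase measured 72 h post infection; normalized to buffer-only basal and Salinomycin (10uM) controls.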
FMDV inh: foot and mouth disease virus antiviral activity; FMDV antiviral cell-based qHTS; Potency, µM (doses to about 57.9 µM), for the others: at the highest dose activity change, negative = inhibition, most hits filed as inhibitors; 410,000 compounds, 1.2% hits; calls by dose curve; tested in HEK293T cells; note: read-out not given here; potency is the fitted concentration of half-maximal effect; nearly all actives have a fitted effect of over 45% in size
HCV inhibitor: inhibitors of hepatitis C virus infection; 340,000 compounds, 3.4% hits; Potency, µM (titrated, usually from 41.8 µM), without a hit: at the top dose activity change, negative = inhibition, hits mostly inhibitors; Huh7.5.1 HCVcc-Cre infection, luciferase reporter, 44 h; note: potency is the fitted concentration of half-maximal effect
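Cells (1,000/well) were plated 4 h before compound, then infected with HCVcc-Cre virus (~0.5 moi). After 44 h further culture, infection was read as luciferase luminescence following a 15 min substrate incubation at room temperature.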
AmpC no deterg: blocks E. coli AmpC beta-lactamase in detergent-free assay; P00811; AmpC nitrocefin hydrolysis, absorbance 480 nm, 0.0001% Triton; Potency, µM (doses to about 57.1 µM), without a hit: at the top dose activity change, negative = inhibition, actives largely listed as inhibitors; 330,000 compounds, 0.52% hits;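 note: potency is the fitted concentration of half-maximal effect; plate controls were no compound for no effect and no enzyme for full effect; nearly all actives have a fitted effect of over 20% in size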
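20 mM phosphate pH 7.0 + 0.01% (detergent screen) or 0.0001% Triton X-100; 5.3 nM AmpC reagent; cpd preinc 15 min RT; nitrocefin (800 uM stock) to start; A480 q20 s × 4 min; Activity was normalised to no-enzyme and no-compound control wells.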
Active calls of the source: *; ? = inconclusive; / = no result given; ! = repeats disagree; [ ] = another dose, or the depositor's remark. Hits are enriched below; roughly 7.3% of the tested compounds scored in any of these assays. Unless noted, calls come from the whole dose curve; as a rule, active = well fitted curve in the direction sought with a large enough effect; inconclusive = small, poorly fitted or top-dose-only effect, or another doubt; inactive = no such curve, though single readings can be large; an effect the other way counts as inactive or inconclusive. Unless noted, % is set by controls: 0 for no effect and ±100 for the full control effect.

SMILES	AmpC detergent	HCMV inh	FMDV inh	HCV inhibitor	AmpC no deterg
COc1cccc(NC(=O)[C@H](CC(C)C)NC(=O)N2CCn3c2nc2ccccc23)c1	-13.0%	39.6	-20.5%	-16.5%	20.4%
COc1cc(OC)c(OC)cc1CNCCCSc1nnnn1C	17.5%	1.7	-11.8%	/	/
COc1cccc(CSc2nc3n(n2)C(c2cccc(F)c2)C(C(=O)Nc2ccccc2C)=C(C)N3)c1 (stereo not drawn)	6.1%	6.0	-15.4%	/	/
CC(C)(C)C(=O)Nc1sc(-c2ccccc2)cc1C(=O)O	-9.7%	-64.4*	16.5%	6.8%	-26.2%
COc1ccc(Cl)cc1NC(=O)CSc1nc(NS(=O)(=O)c2ccc(C)cc2)cc(=O)[nH]1	-2.1%	?	-9.5%	0.3%	-25.3%
CCc1ccc(/C=N/NC(=O)c2c[nH]c3ccccc23)s1	-0.5%	11.9	40.2%	?	22.4µM*
Cc1cc(-c2ccccc2)c(C#N)c(N)n1	-2.6%	81.6	0.7%	7.94µM*	/
Cc1ccccc1-n1c(/C=C/c2c(C)n(C)c3ccccc23)nc2ccccc2c1=O	-3.9%	-19.0	-27.0%	/	/
Cc1cc(C)c(C(=O)COC(=O)c2nn(C)c(=O)c3ccccc23)cc1C	6.9%	0.0	-18.7%	-20.0%	-15.5%
COc1ccc(N2CCN(C(=O)C(=O)c3cn(CC(=O)N4CCCCCC4)c4ccccc34)CC2)cc1	-1.6%	7.0	-0.3%	?	132.7%
c1ccc(C(c2nnnn2Cc2cccs2)N2CCN(C3CCCC3)CC2)cc1 (stereo not drawn)	2.2%	-7.3	-12.6%	-3.0%	-15.9%
CCC(C)[C@H](NC(=O)NCCCOC(C)C)C(=O)OC (stereo partly drawn)	5.5%	21.7	4.4%	6.4%	-5.5%
CC(=O)Nc1ccc(S(=O)(=O)NC(C)c2ccccc2)cc1 (stereo not drawn)	-12.3%	6.4	-11.9%	12.6%	-12.1%
O=C(Nc1ccccc1N1CCOCC1)c1cccc([N+](=O)[O-])c1	?	0.2	-12.8%	11.2%	-10.5%
C[C@@H](C(=O)NCCc1ccccc1)N1C(=O)N2CCc3c([nH]c4ccccc34)[C@@]2(C)C1=O	8.2%	-4.9	-33.2%	11.2µM*	66.8%
COc1ccc(C)cc1-n1c(=O)c2ccccc2c2ccccc2c1=O	-11.7%	?	25.1µM*	5.3%	97.7%
COc1cc2nc(N3CCCC(O)C3)c(CNCc3ccccc3F)cc2c(OC)c1OC (stereo not drawn)	/	/	-9.2%	/	/
O=[N+]([O-])c1ccc(O)c(NC(=S)Nc2ccccc2)c1	1.3%	-89.5*	43.1%	-9.7%	-18.4%
CC(C)OCCCNC(=O)c1ccc2c(c1)N(Cc1c(F)cccc1Cl)C(=O)c1ccccc1S2	7.7%	?	-17.1%	/	/
COc1cccc(CN2CCC2(C)C(=O)Nc2cccc(Oc3ccccc3)c2)c1OC (stereo not drawn)	/	-60.8*	-28.4%	/	/
O=C(Cn1ncc(Cl)c(Cl)c1=O)c1ccc(Cl)cc1	-6.0%	-97.9*	35.5µM*	2.82µM*	-29.1%
Cc1ccsc1/C=N/N1CCN(c2ccccc2)CC1	-5.4%	37.8	46.9%	-7.1%	-9.8%
CCC(c1nc2ccccc2[nH]1)N(Cc1cccnc1)C(=O)c1cc(-c2ccccc2)on1 (stereo not drawn)	/	5.1	14.8%	/	/
CCCc1cc2c(=O)c(-c3ccc4c(c3)OCCO4)coc2cc1OS(C)(=O)=O	-2.2%	-60.2*	-5.0%	10µM*	-20.3%
COc1cc(OC)cc(-c2nnc(SCC(=O)N(Cc3ccccc3)C(C)(C)C)o2)c1	?	-70.6*	-6.4%	-28.5%	31.7%
SMILES	AmpC detergent	HCMV inh	FMDV inh	HCV inhibitor	AmpC no deterg
COc1cc(NC(=O)c2cnc(N)o2)cc(C(=O)Nc2cccc(C(F)(F)F)c2)c1	0.4%	?	17.8µM*	?	7.9%
Cc1nn(Cc2ccc([N+](=O)[O-])cc2)c(=O)n1-c1ccc(Cl)cc1	?	46.9	-18.0%	?	-7.5%[2.29 µM]
COc1ccc(-n2c(Cc3cccn3C)nnc2SCC(=O)Nc2ccc(Cl)cc2)cc1	5.5%	-0.9	1.1%	-12.2%	1µM*
CCc1nnc(NC(=O)CSc2nc(C)c3c(c2C#N)CCCC3)s1	3.0%	56.3	-22.2%	11.2µM*	-26.2%
CC(C)[C@H](NC(=O)c1ccc(Cl)cc1)C(=O)Nc1cccc(S(=O)(=O)N2CCOCC2)c1	/	-37.1	-20.0%	/	/
CN(c1ccccc1)S(=O)(=O)c1cccc(NC(=O)c2cccc(C#N)c2)c1	?	0.0	25.1µM*	10µM*	-37.7%
COc1ccc(Cl)cc1S(=O)(=O)NC(C)C(=O)NCc1cccnc1 (stereo not drawn)	-7.3%	0.3	10.0%	23.9%	1.1%
O=C(NCc1ccccc1)C1=C[C@@H](c2csc3ccccc23)C[C@@H](OCCCCO)O1	4.9%	-97.1*	28.7%	-20.3%[8.37 µM]	-0.8%
CCCSc1nnc(-c2cccc(S(=O)(=O)N(C)C)c2)n1-c1cc(OC)ccc1OC	?	-61.6*	16.2%	-10.5%	147.9%
O=C(Nc1ccc([N+](=O)[O-])cc1)Nc1ccc(Cl)cc1F	-1.0%	-99.4*	-28.9%	2.6%	-25.7%
CCC(=NCCCn1ccnc1)c1c(O)n(-c2ccccc2)c(=O)[nH]c1=O	9.3%	4.3	-5.0%	25.0%	-17.2%
COc1ccccc1-c1cc2c(Nc3ccc4c(c3)OCCO4)nccc2n1C	/	-70.1*	/	/	/
Cc1c(C2Nc3ccccc3C2C)[nH]c2ccccc12 (stereo not drawn)	/	-84.9*	/	/	/
COc1ccc(CCNC(=O)CCn2c(SCC#N)nc3ccccc3c2=O)cc1OC	-12.0%	-7.7	8.2%	12.6µM*	-6.7%
O=C(/C=C/c1ccc(Cl)cc1)OCC(=O)c1ccc[nH]1	-5.1%	0.0	2.0%	15.2%	-22.5%
CCCCn1nnnc1C(C1CC1)N1C(=O)C(=O)c2ccccc21 (stereo not drawn)	/	-9.2	/	/	/
COc1cccc(C(=O)N2CCN(CCCc3ccccc3)CC2)c1OC	0.7%	?	?	35.5µM*	49.8%
CCN(CC)CCN(C(=O)c1ccc2c(c1)OCCO2)c1nc2cc3c(cc2s1)OCO3	6.0%	-5.2	-16.3%	?	25.5%
CCCCN(C)CC(O)Cn1cc(/C=C/C(=O)c2ccc(OCC)cc2)c2ccccc21 (stereo not drawn)	3.6%	-106.7*	-20.7%	/	116.0%
O=c1cc(O)c2sc(Nc3cccc(C(F)(F)F)c3)nc2[nH]1	0.2%	-39.6	-10.6%	10.9%	-34.0%
